Measured values published in PubChem BioAssay AID1159580 (chemical genetic matrix, 2015).
In all, about 5,500 compounds went through this assay and about 2,000 (36%) were called active. Not shown: some 18% with an inconclusive outcome. Rule as the data show it: active = normalized growth mostly below about 0.91 (no sharp cut-off); inconclusive = no clear call, values can overlap the other calls; inactive = mostly above about 0.92. This is one part of the list.

Assay: chemical genetic growth profiling, strain panel (AID 1159580);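 also: tested at 20 µM; growth read once vehicle control cultures reached saturation at 30 °C; 1 = growth at the plate median or of vehicle wells; lower values mean less growth of the strain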
Conditions: S. cerevisiae deletion strains, growth OD

Measured: normalized growth

CC(=O)[C@@]1(O)CC[C@H]2[C@@H]3CCC4=CC(=O)CC[C@]4(C)[C@H]3CC[C@@]21C
inactive: locus YAL013W, strain DEP1, active compounds read low 0.961 | locus YAL040C, strain CLN3, active compounds read low 0.947 | locus YCL061C, strain MRC1 (second series), active compounds read low 0.985 | locus YDR150W, strain NUM1, active compounds read low 1 | locus YDR363W, strain ESC2, active compounds read low 0.996 | locus YER002W, strain NOP16, active compounds read low 0.967 | locus YGR078C, strain PAC10, active compounds read low 0.975 | locus YGR229C, strain SMI1, active compounds read low 1.01 | locus YJR075W, strain HOC1, active compounds read low 0.984 | locus YMR307W, strain GAS1, active compounds read low 0.979 | locus YNL175C, strain NOP13, active compounds read low 0.97 | locus YNL197C, strain WHI3, active compounds read low 0.966 | locus YNL224C, strain SQS1, active compounds read low 0.957 | locus YOR083W, strain WHI5 (second series), active compounds read low 1.03
